Compounds with a hit are over-represented: about 3.1% of the library has one in this group of screens.
p53null 32C tox – selectivity test: cytotoxicity in p53 null cells, permissive temperature; H1299-neo p53 null cells, ATP luminescence, 24 h, 32C; 0.62% of 55,000 active; Potency, µM (series often up to 46.1 µM), inactives show at the highest dose activity change, negative = cytotoxicity, actives largely listed as cytotoxic;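 note: potency is the fitted concentration of half-maximal effect; 0% = DMSO only and -100% = full killing by 100 µM tamoxifen; nearly all actives have a fitted effect of over 55% in size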
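Overnight 37C seeding (600 cells/well) of H1299-neo preceded a 24 hr, 32C exposure to compounds up to 46 uM. ATP levels, read by luminescence after 20 min at RT, indicated surviving cells.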
S16 F2sN tox – cytotoxicity in S16 Pmp22-F2sN Schwann cells; Potency, µM (top dose mostly 57.5 µM), for the others: top-dose activity change, negative = cytotoxicity, usual class: cytotoxic; AID 1508642; S16 Pmp22-F2sN Schwann cells viability, CellTiter-Glo, 24 h; 0.48% of 43,000 active; note: potency is the fitted concentration of half-maximal effect; % is set by controls: 0 for no effect and ±100 for the full control effect; nearly all actives have a fitted effect of over 65% in size
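S16 Pmp22-F2sN Schwann cells (500-1,000/well) in phenol-red-free DMEM with 10% FBS received 23 nL compound by pin tool for 24 h at 37 °C. Viability was then read as CellTiter-Glo luminescence after 15 min at room temperature.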
pS6 MEF inh – inhibitors of mTORC1 signaling in Tsc2-/- p53-/- MEF cells | Tsc2-/- p53-/- MEF, phospho-rpS6 immunofluorescence/PI, 24 h | Potency, µM (highest dose often 38.3 µM), inactives show top-dose activity change, negative = inhibition, most hits filed as inhibitors | 0.78% of 44,000 active;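 note: potency is the fitted concentration of half-maximal effect; plate controls were DMSO for no effect and rapamycin for full effect; nearly all actives have a fitted effect of over 50% in size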
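Read-out: phospho-S6 Alexa-488 intensity over PI intensity per well, scored as % active cells using thresholds from rapamycin (7.5 nM) and DMSO controls. Tsc2-/-, p53-/- MEFs exposed to compound for 24 h; PI cell count recorded as viability.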
PMP22 txn prim – modulates PMP22 transcription in S16 Schwann cells. Potency, µM (doses to about 57.5 µM), inactives show at the highest dose activity change, negative = inhibition, most hits filed as inhibitors. S16 Pmp22-F2sN Schwann cells, FLuc/NLuc coincidence luminescence, 24 h. 2% of 43,000 active; active = clear falling dose curves in both reporters; inconclusive = both reporters move, but less clearly or upward; inactive = either reporter flat; the % is the NLuc reporter signal; note: potency is the fitted concentration of half-maximal effect; % is set by controls: 0 for no effect and ±100 for the full control effect
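Reporter cells (S16 Pmp22-F2sN, 500–1,000 per well) exposed to compounds for 24 h, 37C, 5% CO2; lysis with FLuc read after 10 min, then Stop&Glo and NLuc read after 10 min.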
SKOV3 invasion – ovarian cancer metastasis inhibition, 3D TME model; SKOV3ip1-GFP adhesion/invasion on 3D omental model, fluorescence; Potency, µM (highest dose often 45.8 µM), without a hit: at the highest dose activity change, negative = inhibition, most hits filed as inhibitors; 0.1% of 46,000 active; AID 1963576;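 note: potency is the fitted concentration of half-maximal effect; plate controls were DMSO wells for no effect and tomatine positive control wells for full effect; nearly all actives have a fitted effect of over 65% in size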
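Primary human omental fibroblast/mesothelial 3D culture pre-formed 48 h. SKOV3ip1-GFP cells added with compounds (0.36-46 umol/L), incubated 2 h RT/16 h 37 C, fixed; GFP cells quantified at 488/509 nm.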
p53null 39C tox – kills p53 null cells at the nonpermissive temperature. 0.97% of 55,000 active. Potency, µM (titrated, usually from 46.1 µM), for the others: at the highest dose activity, negative = cell killing, most hits filed as cytotoxic. H1299 p53-null (neo) cells, 39C, ATPlite viability, 24 h;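 note: potency is the fitted concentration of half-maximal effect; 0% = DMSO only and -100% = full killing by 100 µM tamoxifen; nearly all actives have a fitted effect of over 50% in size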
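H1299 lung cancer cells, p53-null (H1299-neo) or expressing p53 A138V (H1299-p53A138V), were plated overnight at 37C, then exposed to compounds at up to 46 uM for 24 hr at 39C. Viability was read by ATP-based luminescence.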
NLuc saturating – counter-screen for PMP22 expression modulators: NanoLuc inhibition, saturating substrate; shares compounds with PMP22 txn prim; Secreted NLuc enzyme (filtered S16 cell medium), Nano-Glo luminescence; Potency, µM (titrated, usually from 57.5 µM), for the others: top-dose activity change, negative = inhibition, hits mostly inhibitors; 4% of 690 active; AID 1508638; note: potency is the fitted concentration of half-maximal effect; % is set by controls: 0 for no effect and ±100 for the full control effect
NLuc Km ctr – NanoLuc inhibition at Km substrate, PMP22 artifact check. shares compounds with PMP22 txn prim. 5% of 690 active. Potency, µM (highest dose often 57.5 µM), without a hit: at the highest dose activity change, negative = inhibition, hits mostly inhibitors. secreted NLuc enzyme, coelenterazine luminescence, Km conditions; note: potency is the fitted concentration of half-maximal effect; % is set by controls: 0 for no effect and ±100 for the full control effect
FLuc ctr PMP22 – counter-screen for PMP22 expression modulators: firefly luciferase inhibition | shares compounds with PMP22 txn prim | purified P. pyralis FLuc, luminescence, 10 min | Potency, µM (titrated, usually from 57.5 µM), for the others: at the top dose activity, negative = inhibition, most hits filed as inhibitors | 690 tested, under 10 active | AID 1508640; note: % of control where 0% means no effect
Target sequence (P08659 whole entry, looked up): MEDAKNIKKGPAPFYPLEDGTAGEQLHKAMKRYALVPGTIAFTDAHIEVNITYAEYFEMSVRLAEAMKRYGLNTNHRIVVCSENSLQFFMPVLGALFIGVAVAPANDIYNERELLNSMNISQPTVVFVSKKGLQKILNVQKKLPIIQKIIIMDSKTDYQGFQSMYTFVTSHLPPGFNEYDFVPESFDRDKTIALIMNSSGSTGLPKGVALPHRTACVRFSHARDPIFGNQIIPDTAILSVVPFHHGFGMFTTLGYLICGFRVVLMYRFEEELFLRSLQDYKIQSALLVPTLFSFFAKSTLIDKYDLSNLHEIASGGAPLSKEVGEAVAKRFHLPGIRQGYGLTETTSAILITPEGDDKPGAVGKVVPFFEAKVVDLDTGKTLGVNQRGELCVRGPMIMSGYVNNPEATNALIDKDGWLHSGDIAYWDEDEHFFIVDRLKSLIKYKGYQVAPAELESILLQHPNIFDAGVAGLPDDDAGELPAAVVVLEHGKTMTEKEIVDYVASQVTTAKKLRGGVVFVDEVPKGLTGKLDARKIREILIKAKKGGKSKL
S16 F2sN tox cnf – confirmation of cytotoxicity in S16 Pmp22-F2sN Schwann cells (luciferase reporters placed in the Pmp22 gene) | shares compounds with PMP22 txn prim | S16 Schwann cells viability, CellTiter-Glo ATP luminescence, 24 h | Potency, µM (highest dose often 57.5 µM), without a hit: at the top dose activity change, negative = viability loss, hits mostly cytotoxic | 7% of 690 active; note: potency is the fitted concentration of half-maximal effect; % is set by controls: 0 for no effect and ±100 for the full control effect
PMP22 txn cnf – confirmation of modulators of PMP22 gene transcription in S16 cells; Potency, µM (series often up to 57.5 µM), for the others: at the highest dose activity change, negative = inhibition, actives largely listed as inhibitors; AID 1508646; 22% of 690 active; shares compounds with PMP22 txn prim; S16 Schwann cells Pmp22-F2sN, dual luciferase, 24 h; active = clear falling dose curves in both reporters; inconclusive = both reporters move, but less clearly or upward; inactive = either reporter flat; the % is the FLuc reporter signal; note: potency is the fitted concentration of half-maximal effect
The depositor's hits bear a star; i = inactive; ? = inconclusive; nt = no result given. Unless noted, calls come from the whole dose curve; as a rule, active = well fitted curve in the direction sought with a large enough effect; inconclusive = small, poorly fitted or top-dose-only effect, or another doubt; inactive = no such curve, though single readings can be large; an effect the other way counts as inactive or inconclusive.

SMILES	p53null 32C tox	S16 F2sN tox	pS6 MEF inh	PMP22 txn prim	SKOV3 invasion	p53null 39C tox	others
Cc1nnc(N2CCCC(C(=O)Nc3ccccc3C(F)(F)F)C2)c2nn(-c3ccccc3)c(C)c12 (stereo not given)	-2%	28µM*	-8%	13µM*	?	-3%	NLuc saturating=-19%;NLuc Km ctr=-2%;FLuc ctr PMP22=4%;S16 F2sN tox cnf=?;PMP22 txn cnf=?
Cc1ccc2c(=O)cc(C(=O)Nc3ccc(S(=O)(=O)N(C)Cc4ccccc4)cc3)oc2c1C	2%	3%	0%	-16%	i	9%
Cc1cccc(N2CCN(S(=O)(=O)c3ccc4c(c3)CCCN4C(=O)C3CCC3)CC2)c1C	-1%	-19%	-10%	16µM*	-5%	3%	NLuc saturating=-8%;NLuc Km ctr=3%;FLuc ctr PMP22=9%;S16 F2sN tox cnf=-16%;PMP22 txn cnf=?
COc1cc(NC(=O)N2CCC(CN3CCOCC3)CC2)cc(OC)c1OC	-9%	14%	-8%	-46%	-7%	-5%	NLuc saturating=-7%;NLuc Km ctr=1%;FLuc ctr PMP22=-6%;S16 F2sN tox cnf=2%;PMP22 txn cnf=7%
COc1ccccc1Nc1nn2c(=O)c3ccc(C(=O)NCCC4=CCCCC4)cc3nc2s1	?	?	?	3µM*	13%	4µM*	NLuc saturating=?;NLuc Km ctr=?;FLuc ctr PMP22=?;S16 F2sN tox cnf=6.9µM*;PMP22 txn cnf=5.8µM*
Cc1ccc(-n2ncc3c(N4CCN(c5ccccc5)CC4)ncnc32)cc1C	1%	-4%	10%	8%	-15%	17%
CCn1c(=O)cc(OCC(=O)N2CCN(c3ccc(C)cc3)C(C)C2)c2ccccc21 (stereo not given)	-4%	-3%	1%	?	-4%	25µM*
Cc1ccc(C)c(NC(=O)Cn2c(=O)n(Cc3ccco3)c(=O)c3ccc(C(=O)NC4CCCC4)cc32)c1	13%	2%	?	?	-2%	6%
O=C(NCc1ccc(Cl)cc1)C(=O)Nc1cccc(Br)c1	2%	-17%	-4%	16µM*	i	-14%	NLuc saturating=-7%;NLuc Km ctr=0%;FLuc ctr PMP22=4%;S16 F2sN tox cnf=?;PMP22 txn cnf=?
CCOC(=O)C1CCN(C(=O)c2ccc3c(=O)n4nc(Nc5ccccc5)sc4nc3c2)CC1	-9%	4%	-5%	5.3µM*	i	23%	NLuc saturating=?;NLuc Km ctr=?;FLuc ctr PMP22=?;S16 F2sN tox cnf=6%;PMP22 txn cnf=-23%
O=C(CSc1ncc2c(n1)-c1ccccc1N(Cc1ccc(F)cc1)S2(=O)=O)NCCc1ccccc1	-3%	4%	3%	18µM*	2%	6%	NLuc saturating=-1%;NLuc Km ctr=2%;FLuc ctr PMP22=7%;S16 F2sN tox cnf=?;PMP22 txn cnf=?
CCOC(=O)c1ccc(NC(=O)c2nc(SC(C)C)ncc2Cl)cc1	-1%	-9%	2%	?	i	-11%
COc1ccc(N2CCN(C(=O)c3ccc(Nc4nc5ccccc5n5nnnc45)cc3)CC2)cc1	-1%	?	0%	?	-12%	-7%
Cc1cccc(-n2ncc3c(NC4CCCCC4)ncnc32)c1	-25%	nt	nt	nt	nt	0%
CCCCCOc1ccc(/C=C/C(=O)Nc2sc(C(C)=O)c(C)c2C(=O)OCC)cc1OC	4%	19%	-10%	7.5µM*	20%	27%	NLuc saturating=1%;NLuc Km ctr=-1%;FLuc ctr PMP22=-3%;S16 F2sN tox cnf=5%;PMP22 txn cnf=-7%
Cc1ccc(-c2cnc(NCc3c(F)cccc3Cl)n2C)cc1	-21%	-18%	-26%	-114%	-3%	-17%
CCN(Cc1ccccc1)C(=O)Cn1c(=O)n(-c2cccc(C)c2)c(=O)c2c1c1cc(OC)ccc1n2C	14%	17%	7%	?	-2%	5%
O=C(c1cnc(N2CCOCC2)c2ccccc12)N1CCN(c2ccccc2)CC1	-3%	-3%	-4%	?	6%	13µM*
Cc1ccc(NC(=O)c2ccc3c(=O)n4nc(Nc5ccccc5C)sc4nc3c2)cc1C	-23%	11%	-1%	9.5µM*	-4%	?	NLuc saturating=-10%;NLuc Km ctr=?;FLuc ctr PMP22=-4%;S16 F2sN tox cnf=27µM*;PMP22 txn cnf=13µM*
CCc1ccc(-n2c(=O)c3c4c(sc3n(CC(=O)c3ccc(F)cc3)c2=O)CCC4)cc1	3%	-19%	5.2µM*	?	-21%	-25%
O=C(CSc1nc2c([nH]c3ccccc32)c(=O)n1-c1ccccc1)c1ccccc1	4%	11%	-14%	-17%	i	24%
Cc1ccc(Cl)cc1Nc1nn2c(=O)c3ccc(C(=O)NC(C)c4ccccc4)cc3nc2s1 (stereo not given)	6%	?	-12%	7.6µM*	-40%	11%
COc1ccc2c(c1)-c1nc(NC(=O)c3cc(Cl)ccc3OC)sc1CC2	-6%	-3%	3%	17µM*	-7%	-25%	NLuc saturating=-15%;NLuc Km ctr=-9%;FLuc ctr PMP22=2%;S16 F2sN tox cnf=?;PMP22 txn cnf=?
COc1cccc(CNc2ncnc3onc(C)c23)c1	3%	-13%	-3%	?	-2%	6%
COc1ccc(N2CCN(CCCNC(=O)c3ccc4nc(Cc5ccccc5)oc4c3)CC2)cc1	0%	?	-4%	19µM*	?	-14%	NLuc saturating=?;NLuc Km ctr=?;FLuc ctr PMP22=-2%;S16 F2sN tox cnf=?;PMP22 txn cnf=?
SMILES	p53null 32C tox	S16 F2sN tox	pS6 MEF inh	PMP22 txn prim	SKOV3 invasion	p53null 39C tox	others
CCOC(=O)N[C@@H]1CC[C@@H]2[C@@H](C1)C[C@H]1C(=O)O[C@H](C)[C@H]1[C@@H]2C=Cc1ccc(-c2cccc(F)c2)cn1	nt	nt	nt	nt	1%	nt
CCCCn1c(=N)c(C(=O)NC2CCCCC2)cc2c(=O)n3cccc(C)c3nc21	-2%	25%	-6%	-3%	24%	-3%
O=C(CSc1c2c(nc3ccc(Cl)cc13)CCCC2)N1CCN(c2cccc(Cl)c2)CC1	28%	-12%	-19%	20µM*	-9%	22%	NLuc saturating=-8%;NLuc Km ctr=-1%;FLuc ctr PMP22=0%;S16 F2sN tox cnf=17%;PMP22 txn cnf=?
CCCCCn1c(=N)n(CC(O)COc2cccc(C)c2)c2ccccc21 (stereo not given)	?	?	3.7µM*	18µM*	?	?	NLuc saturating=-11%;NLuc Km ctr=4%;FLuc ctr PMP22=-3%;S16 F2sN tox cnf=22µM*;PMP22 txn cnf=16µM*
Cc1c(Cl)cccc1Nc1nn2c(=O)c3ccc(C(=O)N(C)Cc4ccccc4)cc3nc2s1	-6%	1%	0%	-25%	0%	-1%
O=C(Nc1cccc(-c2nc3ncccc3o2)c1)c1ccc(-c2cccc(Cl)c2Cl)o1	13µM*	nt	?	nt	?	10µM*

Assay outcomes deposited in PubChem BioAssay by National Center for Advancing Translational Sciences (NCATS).
